This is an account of results in PubChem BioAssay.

Molecules are shown by their SMILES. Active and inactive are the calls of the source. Unless noted, how the calls were made is not given here.

Test [1] can be described thus: compound effects on lung adenocarcinoma cell viability – A549, calcein-AM fluorescence, 48 h, basal, profiling panel (AID 1162). Further: test concentration not given here. The settings on record: higher = more signal.
Test [2] is described as follows: compound effects on differentiated 3T3-L1 adipocyte viability – cell-based, 3T3-L1 adipocytes, calcein-AM fluorescence, 48 h, basal, profiling panel (AID 1163). Further: test concentration not given here. The settings on record: 3T3-L1 adipocytes viability, higher = more signal.
A short description of test [3]: compound effects on hepatocellular carcinoma cell viability – HepG2, calcein-AM fluorescence, 48 h, basal, profiling panel (AID 1164). Further: test concentration not given here. Conditions: higher = more signal.
Test [4] can be described thus: compound effects on multiple myeloma cell viability – MM1S, calcein-AM fluorescence, 48 h, basal, profiling panel (AID 1165). Further: test concentration not given here. Conditions: higher = more signal.
Test [5] is described as follows: calcein-AM signal in unstimulated myeloma cells – cell-based, calcein-AM fluorescence, 48 h, PK04 Diversity Set, profiling panel (AID 1166).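 Further: cells grown under basal conditions without added stimulus; test concentration not given here.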 The settings on record: RPMI8226 myeloma viability, higher = more signal.
A short description of test [6]: JC-1 mitochondrial signal, unstimulated HepG2 cells – cell-based, JC-1 fluorescence, 24 h, 100 nL compound, profiling panel (AID 1167). Further: test concentration not given here. The settings on record: HepG2 mitochondrial potential, higher = more signal.
Test [7] is described as follows: JC-1 mitochondrial signal, unstimulated adipocytes – cell-based, JC-1 fluorescence, 3T3-L1 adipocytes, 24 h, 100 nL compound, profiling panel (AID 1168). Further: test concentration not given here. The settings on record: JC-1 mitochondrial fluorescence, higher = more signal, called active from +8 up or from −8 down.
Test [8] can be described thus: JC-1 mitochondrial signal, unstimulated myeloma cells – cell-based, JC-1 fluorescence, RPMI8226, 24 h, 100 nL compound, profiling panel (AID 1169). Further: test concentration not given here. The settings on record: JC-1 mitochondrial potential fluorescence, higher = more signal.
A short description of test [9]: JC-1 mitochondrial signal, unstimulated MM1S myeloma – cell-based, JC-1 fluorescence, 24 h, 100 nL compound, profiling panel (AID 1170). Further: test concentration not given here. Conditions: MM1S mitochondrial potential, higher = more signal.
The nature of test [10]: resazurin metabolic signal in A549 cells – cell-based, resazurin fluorescence, 24 h, PK04 Diversity Set, profiling panel (AID 1171). Further: test concentration not given here. Conditions: A549 viability, higher = more signal, called active from +8 up or from −8 down. Background: Resazurin is reduced to fluorescent resorufin, in cell work by metabolically active cells.
The nature of test [11]: resazurin metabolic signal in HepG2 cells – cell-based, resazurin fluorescence, 24 h, PK04 Diversity Set, profiling panel (AID 1172). Further: test concentration not given here. Conditions: HepG2 viability, higher = more signal.
A short description of test [12]: budding yeast growth changes without added modifier – OD600, strain BY4716, 24 h, basal condition, primary screen (AID 1173). The settings on record: S. cerevisiae BY4716 growth, OD600, 24 h; higher = more signal, called active from +8 up or from −8 down.
A short description of test [13]: viability profiling in MM1S myeloma cells – cell-based, resazurin fluorescence, basal, 24 h, PK04 Diversity Set, profiling panel (AID 1174). Further: test concentration not given here. The settings on record: higher = more signal, called active from +8 up or from −8 down.
Test [14] addresses Dihydroorotate dehydrogenase (quinone), mitochondrial (Plasmodium falciparum (isolate 3D7)) (UniProt Q08210). The test is described as follows: inhibition of P. falciparum DHODH – biochemical, C-terminal His tag, absorbance 600 nm, primary screen (AID 1175).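 Further: recombinant parasite enzyme with a five histidine tag at its C terminus; test concentration not given here.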 The settings on record: PfDHODH enzyme, DCIP absorbance 600 nm; higher = more signal, called active from +8 up or from −8 down.

A short description of test [15]: inhibition of PAO1 biofilm formation – strain PAO1, LB-PBS medium, absorbance 600 nm, primary screen (AID 1176). Further: test concentration not given here. The settings on record: P. aeruginosa PAO1 growth/biofilm, A600, 12 h; higher = more signal.
Test [16] in a line: growth modulation of vineyard yeast isolate – strain RM11-1a, OD600, basal, 24 h, primary screen (AID 1177).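 Further: cultures grown under basal conditions with no added stressor; test concentration not given here.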 Conditions: S. cerevisiae RM11-1a growth, OD600, 24 h; higher = more signal, called active from +8 up or from −8 down.
Test [17] in a line: growth of efflux-deficient E. coli DRC39 – strain DRC39, OD650, 24 h, E. coli filamentation inducers, primary screen (AID 1178).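 Further: growth measured as culture turbidity by optical density at 650 nm; test concentration not given here.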 The settings on record: E. coli DRC39 acrAB, higher = more signal, called active from +8 up or from −8 down.
The nature of test [18]: growth of efflux-deficient E. coli DRC39 – strain DRC39, OD650, 48 h, E. coli filamentation inducers, primary screen (AID 1179).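 Further: screen aims at cell division blockers that make cells filament.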 The settings on record: E. coli DRC39 delta-acrAB growth, higher = more signal, called active from +8 up or from −8 down.
Test [19] in a line: viability profiling in RPMI8226 myeloma cells – cell-based, resazurin fluorescence, basal, 24 h, PK04 Diversity Set, profiling panel (AID 1180).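 Further: RPMI8826 multiple myeloma cell line at 5000 cells per well; test concentration not given here.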 Conditions: higher = more signal.
In test [20] the target is E3 ubiquitin-protein ligase XIAP (Homo sapiens) (UniProt P98170). The test can be described thus: small molecules binding XIAP protein – biophysical, small-molecule microarray, fluorescence 635 nm, primary screen (AID 1181).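 Further: score merges 667 nm emission and signal to noise over triplicate slides.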 Conditions: higher = more signal.
Sequence of E3 ubiquitin-protein ligase XIAP (Homo sapiens) (P98170 whole entry, looked up): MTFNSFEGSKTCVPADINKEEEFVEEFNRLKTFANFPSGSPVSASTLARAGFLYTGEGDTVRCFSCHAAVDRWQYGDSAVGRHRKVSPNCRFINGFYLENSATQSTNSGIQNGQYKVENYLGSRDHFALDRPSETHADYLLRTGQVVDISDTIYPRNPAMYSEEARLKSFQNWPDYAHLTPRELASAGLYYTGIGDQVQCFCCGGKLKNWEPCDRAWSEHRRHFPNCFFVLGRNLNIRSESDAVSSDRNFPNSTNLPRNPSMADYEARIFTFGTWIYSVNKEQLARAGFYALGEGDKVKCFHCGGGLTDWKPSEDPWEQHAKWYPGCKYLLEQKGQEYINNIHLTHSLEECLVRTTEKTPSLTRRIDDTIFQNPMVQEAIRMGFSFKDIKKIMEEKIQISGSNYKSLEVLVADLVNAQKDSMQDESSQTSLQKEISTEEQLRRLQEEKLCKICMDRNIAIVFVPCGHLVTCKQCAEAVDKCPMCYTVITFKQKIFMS

Sequence of Dihydroorotate dehydrogenase (quinone), mitochondrial (Plasmodium falciparum (isolate 3D7)) (Q08210 whole entry, looked up): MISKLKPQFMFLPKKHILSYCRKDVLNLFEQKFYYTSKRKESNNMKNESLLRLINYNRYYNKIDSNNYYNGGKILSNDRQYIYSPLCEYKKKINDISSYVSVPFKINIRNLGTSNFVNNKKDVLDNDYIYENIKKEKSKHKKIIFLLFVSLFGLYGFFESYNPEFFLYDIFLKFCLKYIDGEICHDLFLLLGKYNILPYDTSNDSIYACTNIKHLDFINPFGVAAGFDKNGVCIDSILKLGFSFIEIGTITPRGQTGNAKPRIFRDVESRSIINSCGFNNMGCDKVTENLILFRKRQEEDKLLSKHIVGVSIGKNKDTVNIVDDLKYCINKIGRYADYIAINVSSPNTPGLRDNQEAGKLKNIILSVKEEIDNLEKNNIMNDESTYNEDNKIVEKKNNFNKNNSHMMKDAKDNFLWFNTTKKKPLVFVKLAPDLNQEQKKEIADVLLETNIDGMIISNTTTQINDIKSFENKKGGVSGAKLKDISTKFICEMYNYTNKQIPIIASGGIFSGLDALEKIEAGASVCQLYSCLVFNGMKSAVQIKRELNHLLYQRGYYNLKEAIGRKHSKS

In the case of `C=CCNC(=O)[C@H]1[C@@H]2C(=O)O[C@@H](c3ccccc3)[C@@H](c3ccccc3)N2[C@@H](c2ccccc2OCCO)[C@]12C(=O)N(C(=O)OCCOC)c1ccccc12`, the z-score was -1.25 in test [1]; -0.575 in test [2]; -1.3 in test [3]; -3.05 in test [4]; -3.82 in [5]; 0.387 in test [6]. The z-score in test [7] is -0.49 (inactive); in test [8], -0.919; in test [9], -1.19; in test [10], -1.04 (inactive); in test [11], -0.293; in test [12], 1.52 (inactive). Besides, the z-score is -1.04 (inactive) in [13]; 2.98 (inactive) in [15]; 2 (inactive) in test [16]; 0.225 (inactive) in test [17]; -0.369 (inactive) in [18]; -2.9 in [19]. For the same compound, the results for the composite z-score in test [14] and in [20] were 0.692 (inactive) and 0.0797, respectively.
As to `CC(C)CNC(=O)[C@@H]1c2ccccc2C(=O)N(C(C)C)[C@H]1c1ccc(CO)cc1`, the z-score is 0.456 in [1]; 1.27 in test [2]; 1.15 in test [3]; 0.333 in test [4]; 1.49 in test [5]; 1.49 in [6]. Besides, the z-score in test [7] was 1.29 (inactive); in test [8], 0.793; in [9], -0.357; in test [10], -0.174 (inactive); in test [11], 0.0161; in [12] it was 0.294 (inactive). The z-score in test [13] is 0.334 (inactive); in test [15], 0.348 (inactive); in test [16], -1.19 (inactive); in [17] it was 0.855 (inactive); in [18], 1.76 (inactive); in test [19] it was 0.609. Further, the composite z-score in test [14] is -1.57 (inactive); in test [20], -0.0434.
Consider `CCOC(=O)C1=CC[C@@H](c2ccccc2Cl)N(S(=O)(=O)c2ccc(C)cc2)[C@H]1c1cccc(OC)c1`, for which the z-score in test [1] was -0.698; in test [2] it was -1.56; in test [3], -0.467; in test [4], -0.744; in [5], 0.688; in [6], 0.405. Also, the z-score is -1.39 (inactive) in test [7]; 0.702 in test [8]; -0.539 in test [9]; 0.219 (inactive) in test [10]; -0.18 in [11]; 1.46 (inactive) in [12]. Besides, the z-score in test [13] was -0.703 (inactive); in test [15], 0.34 (inactive); in [16], 0.822 (inactive); in [17], -0.484 (inactive); in test [18] it was -0.679 (inactive); in [19], -1.53. In addition, the composite z-score was 0.0463 (inactive) in [14] and -0.114 in [20].
Turning to `C=CCC(OC(C)=O)[C@@H]1[C@@H](N(Cc2cc3ccccc3o2)C(=O)c2cccc3ccccc23)c2cc(OCCCO)ccc2N1C(=O)c1ccc2ccccc2c1` (stereo not given in full), the z-score in test [1] was 0.668; in test [2], 0.935; in test [3], 0.0108; in test [4] it was 0.364; in test [5] it was -1.98; in test [6], 1.93. The z-score in [7] is -1.18 (inactive); in test [8], -0.276; in test [9] it was -0.42; in test [10] it was -1.55 (inactive); in [11], -1.18; in [12], -0.469 (inactive). Moreover, the z-score was -0.581 (inactive) in [13]; -0.227 (inactive) in test [15]; -0.389 (inactive) in test [16]; -0.423 (inactive) in test [17]; -0.797 (inactive) in test [18]; -0.855 in test [19]. Also, the composite z-score in test [14] is 0.0769 (inactive); in [20], -0.146.
With `Cc1ccc(F)cc1S(=O)(=O)N[C@@H]1CCN(Cc2ccc3[nH]ccc3c2)C1`, the z-score is 0.173 in [1]; -0.939 in test [2]; -0.696 in test [3]; -3.43 in test [4]; -1.63 in test [5]; -1.33 in test [6]. The z-score in [7] is -0.261 (inactive); in test [8], 0.321; in test [9], -1.34; in [10], -0.0035 (inactive); in test [11] it was -1.14; in [12], -2.59 (inactive). The z-score in [13] is -0.946 (inactive); in test [15], -0.189 (inactive); in [16], -0.773 (inactive); in [17] it was -1.37 (inactive); in [18] it was -4.18 (inactive); in [19], -0.73. Further, the composite z-score in test [14] is -0.203 (inactive); in [20], -0.144.
On to `C=C(CCCC)C(=O)CC[C@H](OC(C)=O)c1ccccc1OCCO`, for which the z-score in [1] is -0.655; in [2], 1.66; in [3], -0.713; in test [4], -3.29; in test [5] it was -2.91; in test [6], 0.103. Besides, the z-score in [7] was 0.98 (inactive); in test [8] it was -0.706; in test [9] it was 0.346; in test [10], -1.24 (inactive); in [11] it was -1.32; in test [12] it was -2.49 (inactive). For the same compound, the z-score in [13] was -2.2 (inactive); in test [15], -1.24 (inactive); in test [16], 0.0549 (inactive); in test [17] it was -1.17 (inactive); in test [18] it was -1.1 (inactive); in test [19], -2.13. Besides, the composite z-score in test [14] is -0.573 (inactive); in test [20], -0.0696.
As for `N#Cc1ccc(C(O)C2C=CC3C(=O)NC(=O)C3N2Nc2ccccn2)cc1` (stereo not given), the z-score is 0.517 in test [1]; -0.239 in test [2]; 1.43 in [3]; 0.435 in test [4]; -0.792 in [5]; -0.183 in test [6]. The z-score in [7] is -0.277 (inactive); in test [8] it was 0.274; in [9], -0.839; in test [10] it was -1.36 (inactive); in [11], -1.62; in [12], -0.055 (inactive). For the same compound, the z-score in [13] was -0.601 (inactive); in test [15] it was 0.791 (inactive); in test [16], -1.57 (inactive); in [17] it was 0.0007 (inactive); in test [18], 1.25 (inactive); in test [19], -0.353. Besides, the composite z-score in [14] is -0.127 (inactive); in [20], -0.0536.
Take `CCCCC(O)C1C=CC2C(=O)NC(=O)C2N1Nc1ccc(Cl)cc1Cl` (stereo not given): the z-score in test [1] was -1.99; in test [2] it was 0.266; in test [3], -2.39; in [4], -1.55; in [5] it was -2.27; in [6] it was -2.38. In addition, the z-score in test [7] is -0.831 (inactive); in test [8], -0.64; in [9], 0.724; in test [10] it was -1.99 (inactive); in test [11], -2.57; in [12] it was -16.6 (active). The z-score in test [13] is -2.26 (inactive); in test [15], 0.546 (inactive); in [16], -5.12 (inactive); in test [17] it was -0.818 (inactive); in test [18], -1.31 (inactive); in test [19], -2.01. Also, the composite z-score was -0.2 (inactive) in [14] and -0.272 in [20].
On to `C=CCC(OC(C)=O)[C@@H]1[C@@H](N(Cc2cccc3ccccc23)C(=O)c2ccc(-c3ccccc3)cc2)c2cc(OCCCO)ccc2N1C(=O)c1ccc2ccccc2n1` (stereo not given in full), for which the z-score in test [1] was -0.421; in [2], 0.587; in test [3], 0.589; in test [4] it was -0.848; in test [5], -0.842; in test [6], 1.08. Moreover, the z-score in test [7] is -0.12 (inactive); in [8], 0.61; in test [9] it was -0.0192; in test [10] it was 0.701 (inactive); in test [11], -0.0049; in test [12] it was 0.493 (inactive). Moreover, the z-score in [13] was 0.623 (inactive); in test [15], 0.35 (inactive); in test [16], -0.634 (inactive); in test [17], -0.267 (inactive); in test [18] it was -0.174 (inactive); in test [19], 0.485. Further, the composite z-score was -0.318 (inactive) in test [14] and -0.0102 in test [20].
